# Test results published in paper PMC4336329 (PLoS ONE, 2015).
# The campaign covered roughly 310,000 compounds. About 14,000 (4.5%) showed an effect of 50% or more. Effects have a minus sign here. The full list was thinned out, with strong results kept by preference.
# Target: human ether-à-go-go-related gene (hERG) potassium channel (human, UniProt Q12809)
# Assay: primary screen, population patch clamp on CHO cells stably expressing hERG; higher = less effect of the substance
# 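Further: peak tail current of the secondary pulse compared with the same well before compound.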
# human ether-à-go-go-related gene (hERG) potassium channel, sequence (Q12809 whole entry, looked up): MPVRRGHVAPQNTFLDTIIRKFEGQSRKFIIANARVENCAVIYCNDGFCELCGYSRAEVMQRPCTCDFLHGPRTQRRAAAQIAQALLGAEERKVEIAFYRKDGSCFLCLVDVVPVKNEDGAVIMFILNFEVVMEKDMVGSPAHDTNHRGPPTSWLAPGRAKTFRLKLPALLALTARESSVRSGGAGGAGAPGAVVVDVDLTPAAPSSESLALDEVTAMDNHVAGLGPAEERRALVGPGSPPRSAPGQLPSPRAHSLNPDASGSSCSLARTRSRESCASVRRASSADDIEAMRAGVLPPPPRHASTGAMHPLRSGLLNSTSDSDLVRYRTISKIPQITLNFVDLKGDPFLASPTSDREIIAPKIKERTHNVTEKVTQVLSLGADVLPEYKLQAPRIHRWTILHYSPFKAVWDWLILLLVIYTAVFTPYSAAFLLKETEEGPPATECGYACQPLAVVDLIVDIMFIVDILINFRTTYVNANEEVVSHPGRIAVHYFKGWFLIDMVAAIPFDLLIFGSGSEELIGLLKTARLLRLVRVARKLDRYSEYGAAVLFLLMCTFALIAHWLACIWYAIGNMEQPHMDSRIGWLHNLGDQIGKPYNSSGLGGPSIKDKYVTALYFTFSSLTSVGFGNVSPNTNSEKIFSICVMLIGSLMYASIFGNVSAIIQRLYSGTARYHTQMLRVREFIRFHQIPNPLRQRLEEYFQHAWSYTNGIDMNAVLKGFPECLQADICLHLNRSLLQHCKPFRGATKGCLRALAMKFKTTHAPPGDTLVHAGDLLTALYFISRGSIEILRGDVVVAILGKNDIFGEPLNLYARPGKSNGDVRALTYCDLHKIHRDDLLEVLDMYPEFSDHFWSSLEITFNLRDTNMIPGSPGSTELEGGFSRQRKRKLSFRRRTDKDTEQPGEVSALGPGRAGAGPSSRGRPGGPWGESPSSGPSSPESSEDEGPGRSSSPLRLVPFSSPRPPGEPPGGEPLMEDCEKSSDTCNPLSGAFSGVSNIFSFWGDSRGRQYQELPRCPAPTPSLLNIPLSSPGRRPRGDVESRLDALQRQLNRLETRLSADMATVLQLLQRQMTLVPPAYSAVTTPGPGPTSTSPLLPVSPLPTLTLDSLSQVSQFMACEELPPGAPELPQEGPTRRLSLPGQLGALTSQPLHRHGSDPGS
row,SMILES,"hERG current change (%, negative = inhibition) at 10uM [%]"
1,CCOC(=O)CSc1nc(=O)n2ccccc2n1,13.2
2,O=C(C1CCOCC1)N1CCCC(N2CCN(c3cccc(C(F)(F)F)c3)CC2)C1 (stereo not drawn),-12.9
3,COc1ccc(S(N)(=O)=O)cc1C(=O)NCCCN1CCN(c2cccc(Cl)c2)CC1.CS(=O)(=O)O,-23.9
4,Br.O=C(CN1C2=NCCN2c2ccccc21)c1ccc(Br)s1,-64.5
5,O=S(=O)(Nc1cc(C(F)(F)F)ccc1N1CCOCC1)c1ccccc1,4.09
6,O=C(N/C(=C\c1ccccc1)C(=O)N1CCOCC1)c1cccc(Br)c1,18.8
7,Cn1c(CO)c(-c2ccccc2)c2cc([N+](=O)[O-])ccc21,10.2
8,CCN(CC)c1ccc(NC(=O)CN(C)Cc2cccs2)cc1,6.07
9,O=C(Nc1ccc2c(c1)CCC2)Nc1ccccc1F,-61.6
10,Cc1ccc(S(=O)(=O)/N=C/N(C)C)cc1,0.768
11,Cc1ncc(CN2CCCC(C(=O)Nc3ccc(-c4ccco4)cc3)C2)n1C (stereo not drawn),-59.6
12,O=C(CSc1nc2ccccc2c(=O)n1CC1CCCO1)Nc1ccccc1Cl (stereo not drawn),-22.1
13,CN(C)C(=C(C#N)C#N)N1CCN(c2ccc(Cl)cc2)CC1,-48.3
14,O=S(=O)(NC1CCCCCC1)c1cccc2cccnc12,5.29
15,Cc1sc(NC(=O)c2ccco2)c(CN2CCC(C)CC2)c1C,-16.2
16,CCOC(=O)c1cc(-c2ccccc2)nn1CC1CC(c2cccc([N+](=O)[O-])c2)=NO1 (stereo not drawn),-24.2
17,CCOC(=O)c1c(NC(=S)N2CCOCC2)sc2c1CCN(C(=O)OCC)C2,-1.31
18,NNC(=O)c1nc[nH]c1C(=O)Nc1ccccc1,24.1
19,CCCCC(=O)C1CCN(Cc2ccccc2)CC1,-34.5
20,CCN(c1ccccc1)S(=O)(=O)c1ccc(Cl)c(NC(=O)COC(=O)c2ccc(O)cc2)c1,6.44
21,O=C(CN1CCN(c2ccccc2F)CC1)c1ccc2c(c1)OCO2,-10.3
22,O=C(Nc1cccc(-c2ccc(F)cc2)c1)C1CCCN(Cc2cccnc2)C1 (stereo not drawn),-60.2
23,Cc1c(C=O)c2ccccc2n1Cc1ccc([N+](=O)[O-])cc1,-78.1

row,SMILES,"hERG current change (%, negative = inhibition) at 10uM [%]"
1,Cn1c(=O)c(C(=O)COC(=O)c2cc(C3CC3)nc3ccccc23)c(N)n(Cc2ccccc2)c1=O,13.8
2,CN(C)CCCN(C(=O)c1ccc(S(=O)(=O)N2CCCC2)cc1)c1nc2c(F)cc(F)cc2s1.Cl,-44.3
3,O=C(Cc1ccc([N+](=O)[O-])cc1)N1CCCc2ccccc21,-41.1
4,CCOc1ccc(C(=O)N(C)C2CCS(=O)(=O)C2)cc1 (stereo not drawn),18.3
5,COc1cc(C(=O)O)cc(Br)c1OC1CCCC1,20.6
6,O=C(N/N=C/c1ccco1)c1cc(-c2ccccc2)nc2ccccc12,2.45
7,Cc1ccc(OCCNC(=O)CNC(=O)c2ccccc2Cl)cc1,-3.58
8,CC(C)Cc1ccc(CN2CCCC(NC(=O)Cn3cnnn3)C2)cc1 (stereo not drawn),-26.5
9,O=C1C2C3C=CC(C2C(=O)N1c1ccc(O)cc1)C1C2C(=O)N(c4ccc(O)cc4)C(=O)C2C31 (stereo not drawn),-10.7
10,Cl.OCCN1CCN(CC(O)COc2ccc(Cl)cc2)CC1 (stereo not drawn),-20.6
11,CCn1c(N2CCN(C(=S)Nc3ccc(OC)cc3)CC2)nc2ccccc21,-68.3
12,COc1ccc(N2CCN(C(=O)CSc3nnc4c5cc(C)ccc5n(C)c4n3)CC2)cc1,-13.9
13,COc1ccc(CCN2CCCC(CN(C)Cc3cc(Cl)c(O)c(OC)c3)C2)cc1 (stereo not drawn),-65.7
14,CCN(CC)CCN(Cc1cc2cc(C)ccc2[nH]c1=O)C(=S)Nc1ccccc1,-50.6
15,O=C(NCCCNc1ccc(C(F)(F)F)cc1[N+](=O)[O-])c1cc(F)c(F)cc1Cl,-15.7
16,COC(=O)C1=C(C)N(c2ccc(Br)cc2)C(=O)/C1=C\c1ccco1,2.22
17,Cn1c(Cn2nnc3ccccc32)nnc1SCC(=O)N1c2ccccc2CCc2ccccc21,-23.6
18,O=C(O)c1ccccc1NS(=O)(=O)c1ccc2c3c(cccc13)C(=O)N2,16.1
19,CCOC(=O)N1CCN(C(=O)c2cc3cc(Br)ccc3oc2=O)CC1,-17.7
20,COc1cc(Nc2c3c(nc4ccccc24)CCC3)cc(OC)c1OC,-60
21,Cc1ccc(C(=O)Nc2cccc(C(F)(F)F)c2)cc1NC(=O)c1cnnc2ccccc12,-5.9
22,COc1ccc2[nH]c(C(=O)N3CCC(CO)(Cc4cccc(C(F)(F)F)c4)CC3)c(C)c2c1,7.98
23,COCCNC(=O)C1CC2Cn3c(nc4cc(C)c(C)cc43)C2N1C (stereo not drawn),8.23

row,SMILES,"hERG current change (%, negative = inhibition) at 10uM [%]"
1,OC(COc1ccc(OCc2ccccc2)cc1)CN1CCCCC1 (stereo not drawn),-39.6
2,Cn1c(CN2CCCCC2)nc2cc(NC(=O)c3cccc(Br)c3)ccc21,-63.3
3,CCN1CCN(c2ccc([N+](=O)[O-])cc2C#N)CC1,-68.2
4,Cc1ccc(N(C(=O)Cn2nnc3ccccc32)C(C(=O)NCc2ccccc2)c2ccccn2)cc1 (stereo not drawn),-45.5
5,COc1ccc(CCN(C)C/C=C/c2ccccc2)cc1OC,-64.6
6,CCn1c(=O)c2ccccc2n(Cc2ccc([N+](=O)[O-])cc2)c1=O,-77
7,Cc1ccc([N+](=O)[O-])cc1NC(=O)c1ccc2c(c1)OCO2,11.4
8,Cc1c(C(=O)OC(C)C)sc(NC(=O)c2cccnc2)c1C#N,18.3
9,CCC1CCCCN1C(=O)NC(=O)c1ccccc1 (stereo not drawn),30.3
10,O=C(NC(=S)Nc1ccccc1N1CCN(C(=O)c2ccccc2)CC1)c1cccs1,9.73
11,CCS(=O)(=O)n1nc(-c2ccccc2)cc1N,7.55
12,CCn1c(N2CCN(C(=O)c3ccco3)CC2)nc2ccccc21,-50.7
13,Cc1cncn1CCc1nc2c3ccccc3nc(SCC(=O)Nc3cccc(Cl)c3)n2n1,-78.4
14,Cc1ccc(OCC(O)CN2CCOCC2)cc1 (stereo not drawn),8.2
15,CC(C)CNC(=O)C1CCN(c2ccc(S(=O)(=O)N3CCOCC3)cc2[N+](=O)[O-])CC1,-38.8
16,COc1ccc(-c2nn(-c3ccccc3)cc2C(=O)NC(=S)N2CCOCC2)cc1OC,30.1
17,Cc1ccc(-c2nnc(SCc3ccc(C#N)cc3)n2Cc2ccco2)cc1,-20.6
18,COc1ccc(C2(C)NC(=O)N(CC3CCCCC3)C2=O)cc1 (stereo not drawn),9.8
19,Cc1ccc(S(=O)(=O)CCC(=O)N2CCN(c3ccc(Cl)cc3)CC2)cc1,-23.8
20,CN1CCN(Cc2c(C(=O)N/N=C/c3cccc(Br)c3)nnn2-c2nonc2N)CC1,-74.8
21,CCOc1cc(CN2CCC(CO)(Cc3cccc(C(F)(F)F)c3)CC2)ccc1OC,-76.6
22,OCCCNCc1cccc2ccccc12,-15.8
23,CCc1ccc2c(CC(=O)Nc3cccc(S(=O)(=O)N4CCOCC4)c3)coc2c1,-0.796

row,SMILES,"hERG current change (%, negative = inhibition) at 10uM [%]"
1,CC(=O)c1cccc(OCC(=O)N(C)CC(=O)Nc2ccc(F)cc2)c1,-8.68
2,O=C(/C=C/c1cccc(F)c1)N1CCN(c2ccccn2)CC1,-118
3,O=S(=O)(NCC(c1cccnc1)N1CCOCC1)c1ccc(Cl)cc1 (stereo not drawn),4.89
4,Cl.O=C(O)CN1C2=NCCCN2c2ccccc21,16.1
5,CN(CCNC(=O)c1cn(C)c2ccc(S(=O)(=O)N(C)C)cc2c1=O)CCc1ccccc1,-27.1
6,O=C(Nc1nccs1)c1cccc(S(=O)(=O)N2CCCC2)c1,-6.01
7,COc1ccccc1OC(=O)c1ccc(SC)cc1OC,-24
8,O=S1(=O)N=C(N2CCc3ccccc3C2)c2ccccc21,-39
9,CCCCCCC1NC(C(=O)O)CS1 (stereo not drawn),-0.451
10,CC1CC(C)CN(C(=O)c2cc3ccccc3o2)C1 (stereo not drawn),-2.2
11,O=C(NCC1CCN(Cc2ccccc2Cl)CC1)Nc1ccccc1F,-44.7
12,CCOc1cc(C(=S)N2CCN(C)CC2)ccc1OCC(=O)N1CCCC1,16
13,Cc1cccc(CN2C(=O)[C@H]3Cc4c([nH]c5ccccc45)C(C)(C)N3C2=O)c1,-1.56
14,O=C1CCN(CCc2ccccc2)CCN1CCO,-4.16
15,CCN(CC)CCNC(=O)c1cc2ccccc2nc1Cl,43.4
16,CCN1C(=O)/C(=C/N(C)c2ccccc2)OC1=S,-8.25
17,O=C(NCCN1CCOCC1)c1ccc(Cl)c(S(=O)(=O)N2CCCCC2)c1,-58.3
18,Clc1ccc(CNc2nnnn2-c2ccccc2)c(Cl)c1,20.7
19,COCCCNc1nc(-c2ccncc2)nc2ccccc12,-15.5
20,COC(C[C@H]1O[C@H]1C(=O)[C@H](C)OCc1ccccc1)OC,14.5
21,COc1ccc(/C=C/C(=O)NCCCN2CCOCC2)cc1,-29.4
